Test results from the supplement of paper PMC7669877.
± gives the uncertainty stated by the source.

These compounds were tested on Candidatus Liberibacter solanacearum in potato hairy roots (assay: relative CLso titer (% of untreated control); higher = less inhibition of bacterial titer). Details: 10 µM; 72 h.
Method: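 Primary screen of ~220 Spectrum collection (MicroSource) compounds at 10 µM (0.1% DMSO) on Candidatus Liberibacter solanacearum-infected potato hairy roots in multi-well plates (Gamborg B-5 medium, vacuum infiltrated, 21 °C, dark, 72 h). CLso titer was measured by qPCR of 16S rDNA normalised to potato RPL2 (2^-ddCq), pairwise-standardised against untreated controls, averaged over two biological replicates and expressed as % of untreated.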
`Cc1cc(C2CCCCC2)n(O)c(=O)c1` was tested, and the “relative CLso titer” value was 44.1 ± 7.6%. `NS(=O)(=O)c1cc(C2(O)NC(=O)c3ccccc32)ccc1Cl` (centres undefined) was tested, and the “relative CLso titer” value was 58.5 ± 3.2%. In the case of `CCCC(C(=O)OCCN(CC)CC)(c1ccccc1)c1ccccc1`, the “relative CLso titer” value is reported as 112 ± 16%. With `OCCN(CCO)c1nc(N2CCCCC2)c2nc(N(CCO)CCO)nc(N3CCCCC3)c2n1` the “relative CLso titer” value was 107 ± 26%. For `CCCCOc1cc(C(=O)NCCN(CC)CC)c2ccccc2n1`, the “relative CLso titer” value was 147 ± 76%. `CC1=C(C(=O)O)N2C(=O)[C@@H](NC(=O)[C@H](N)c3ccccc3)[C@H]2SC1` was tested, and the “relative CLso titer” value was 87.1 ± 16%. `Cn1c(=O)c2c(ncn2C)n(C)c1=O` was tested, and the “relative CLso titer” value was 42.2 ± 4.3%. In the case of `Nc1ncnc2c1ncn2[C@@H]1O[C@H](CO)[C@@H](O)[C@H]1O`, the “relative CLso titer” value is reported as 51.4 ± 22%. `CC(=O)O[C@]1(C(C)=O)CC[C@H]2[C@@H]3C=C(Cl)C4=CC(=O)[C@@H]5C[C@@H]5[C@]4(C)[C@H]3CC[C@@]21C` was tested, and the “relative CLso titer” value was 114 ± 4.7%. `C[C@H](CCC(=O)O)[C@H]1CC[C@H]2[C@@H]3C(=O)C[C@@H]4CC(=O)CC[C@]4(C)[C@H]3CC(=O)[C@]12C` was tested, and the “relative CLso titer” value was 212 ± 78%. `CC1=C(/C=C/C(C)=C/C=C/C(C)=C\C(=O)O)C(C)(C)CCC1` was tested, and the “relative CLso titer” value was 80.8 ± 13%. In the case of `CCN(CC)CCNC(=O)COc1ccc(OC)cc1`, the “relative CLso titer” value is reported as 93.2 ± 2.3%. For `Cn1c(=O)c2c(ncn2CC(O)CO)n(C)c1=O` (centres undefined), the “relative CLso titer” value was 128 ± 10%. For `O=C(c1ccc(OCCN2CCCCC2)cc1)c1c(-c2ccc(O)cc2)sc2cc(O)ccc12`, the “relative CLso titer” value was 93 ± 3.9%. With `C[C@@H]1C[C@H]2[C@@H]3C[C@H](F)C4=CC(=O)C=C[C@]4(C)[C@@]3(F)[C@@H](O)C[C@]2(C)[C@@]1(OC(=O)c1ccco1)C(=O)SCF` the “relative CLso titer” value was 92.9 ± 10%. For `C[C@@](Cc1ccc(O)c(O)c1)(NN)C(=O)O`, the “relative CLso titer” value was 138.8 ± 1.3%. With `CO[C@@]1(NC(=O)CSCC#N)C(=O)N2C(C(=O)O)=C(CSc3nnnn3C)CS[C@@H]21` the “relative CLso titer” value was 114 ± 30%. `CN(C)CCOC(c1ccccc1)c1ccccc1.Cn1c(=O)c2[nH]c(Cl)nc2n(C)c1=O` was tested, and the “relative CLso titer” value was 127 ± 74%. In the case of `CO/N=C(\C(=O)N[C@@H]1C(=O)N2C(C(=O)O)=C(COC(C)=O)CS[C@H]12)c1csc(N)n1`, the “relative CLso titer” value is reported as 68.6 ± 14%. With `COC(=O)Nc1nc2cc(C(=O)c3ccccc3)ccc2[nH]1` the “relative CLso titer” value was 84 ± 10%. With `Nc1ccc(S(=O)(=O)Nc2cnc3ccccc3n2)cc1` the “relative CLso titer” value was 80.23 ± 0.64%. `C#C[C@]1(OC(C)=O)CC[C@H]2[C@@H]3CCC4=CC(=NO)CC[C@@H]4[C@H]3CC[C@@]21CC` (mixture of isomers) was tested, and the “relative CLso titer” value was 64.9 ± 10%. `CC1(C)OC(=O)C(OCC2CC2)=C1c1ccc(S(C)(=O)=O)cc1` was tested, and the “relative CLso titer” value was 53.8 ± 6.5%. For `Nc1ccc(S(=O)(=O)c2ccc(N)cc2)cc1`, the “relative CLso titer” value was 94.3 ± 19%. `CN1CCN(C(c2ccccc2)c2ccccc2)CC1` was tested, and the “relative CLso titer” value was 105 ± 31%. With `CCC1(C)CC(=O)NC1=O` (centres undefined) the “relative CLso titer” value was 119.65 ± 0.011%. `Cc1cn([C@H]2C[C@H](N=[N+]=[N-])[C@@H](CO)O2)c(=O)[nH]c1=O` was tested, and the “relative CLso titer” value was 52.6 ± 7.3%. `Cc1onc(-c2c(Cl)cccc2Cl)c1C(=O)N[C@@H]1C(=O)N2[C@@H]1SC(C)(C)[C@@H]2C(=O)O` was tested, and the “relative CLso titer” value was 145 ± 34%. In the case of `COc1ccc(C[C@H](N)C(=O)N[C@H]2[C@@H](O)[C@H](n3cnc4c(N(C)C)ncnc43)O[C@@H]2CO)cc1`, the “relative CLso titer” value is reported as 91.8 ± 5.9%. In the case of `CCOC(=O)[C@H](CCc1ccccc1)N[C@@H](C)C(=O)N(CC(=O)O)C1Cc2ccccc2C1`, the “relative CLso titer” value is reported as 90.7 ± 30%. For `CC(=O)OCC(=O)[C@@]1(O)CC[C@H]2[C@@H]3CCC4=CC(=O)CC[C@]4(C)[C@H]3C(=O)C[C@@]21C`, the “relative CLso titer” value was 27.6 ± 3%. In the case of `COc1ccc(CNc2nc(N3CCC[C@H]3CO)ncc2C(=O)NCc2ncccn2)cc1Cl`, the “relative CLso titer” value is reported as 110 ± 46%. `CC(NCCc1ccc(O)cc1)C(O)c1ccc(O)cc1` (centres undefined) was tested, and the “relative CLso titer” value was 82.6 ± 20%. For `NC12CC3CC(CC(C3)C1)C2`, the “relative CLso titer” value was 42.5 ± 3.2%.
